Experiments:
Assay in all cases: PBM binding z-score (relative to random genomic background probes); higher = stronger binding; sequences stand for … in GC…GCGATTGACAGCGTAGAATGAAGG
[1] = tested on: FXR:RXRa (NR concentration 270 nM, RXRa partner concentration 90 nM)
Outline: (§1)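 Random background probes are the reference for binding z-scores. These scores derive from regression-normalized fluorescence on custom Agilent 4×180K protein-binding microarrays incubated 1 h with ligand-free nuclear receptor dimers. Binding was detected with antibodies against each partner (one per run).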

[2] = tested on: LXRa:RXRa (NR concentration 270 nM, RXRa partner concentration 90 nM)
Outline: as §1

[3] = tested on: LXRa homodimer (NR concentration 270 nM)
Outline: as §1

[4] = tested on: LXRb:RXRa (NR concentration 270 nM, RXRa partner concentration 90 nM)
Outline: as §1

[5] = tested on: LXRb homodimer (NR concentration 270 nM)
Outline: as §1

[6] = tested on: PPARa:RXRa (NR concentration 270 nM, RXRa partner concentration 90 nM)
Outline: as §1

[7] = tested on: PPARg:RXRa (NR concentration 180 nM, RXRa partner concentration 90 nM)
Outline: as §1

[8] = tested on: PPARg:RXRa 270nM:90nM, anti-RXR (NR concentration 270 nM, RXRa partner concentration 90 nM)
Outline: as §1

[9] = tested on: PPARg:RXRa 30nM:10nM, anti-RXR (NR concentration 30 nM, RXRa partner concentration 10 nM)
Outline: as §1

[10] = tested on: PPARg:RXRa 90nM:30nM, anti-RXR (NR concentration 90 nM, RXRa partner concentration 30 nM)
Outline: as §1

Sequence	PBM binding z-score [1]	PBM binding z-score [2]	PBM binding z-score [3]	PBM binding z-score [4]	PBM binding z-score [5]	PBM binding z-score [6]	PBM binding z-score [7]	PBM binding z-score [8]	PBM binding z-score [9]	PBM binding z-score [10]
CTAGAAAGGTCGGTTGAGGTGAGTATACGGATAA	3.11	1.64	-0.0561	1.64	-0.0428	2.6	0.509	1.1	0.117	0.585
AGTCAGAGTTCAGGACGAGGTAACGTAAAGCACG	3.72	3.51	0.881	1.82	-0.0374	3.02	2.26	2.51	0.689	2.1
CGAACTAGGTCATTGACATGACAGTGAATAGTAA	5.2	3.24	0.582	2.31	-0.197	4.88	7.61	6.52	3.97	6.29
ATATGTAGGTTAACGGTCATTCAGGTTGGTTCGC	2.12	2.46	2.98	2.2	1.2	5.22	9.32	8.6	7.82	9.3
CGAACTAGGTCACGGACAGTGAATCTCCGCACGC	4.87	3.34	0.231	2.64	-0.137	5.68	9.36	7.68	5.94	7.84
CGTACAAGGTCAAGGTCAGTGAAAGAGACTCGAA	7.99	5.91	1.33	5.06	1.34	6.47	7.35	6.73	3.62	5.87
GCTAGCAGGCCATTTGCGTCACTCAATGACGGGC	-0.489	-0.808	-0.589	-1.15	-0.965	-0.622	0.189	-0.578	-0.911	-0.185
CCTCAGAGGACAACAGGAGGTCAGAGCTGCCAGA	1.05	2.25	2.4	1.34	-0.195	2.09	0.662	0.51	-0.374	-0.163
TCATATAGGTAAAGGAGAAAGTCGAACGATATGA	0.86	0.393	-0.261	0.259	-0.317	1.11	1.53	2.56	3.86	3.22
CGTCCAGGGTCATAGGAGGTCAGTGAAGACAGAT	7.36	7.25	2.83	6.26	0.185	5.85	5.65	5.78	2.38	4.63
CCGACTGGGGCAAAGGTGACCATACTCAGTACGA	0.275	0.171	-0.478	0.634	-1.65	4.77	10.3	8.5	8.35	9.3
CCTTGGAGGACAACAGGAGGTCAGAGCTGCCAGA	1.03	2.19	2.44	1.58	-0.284	2.26	0.731	0.64	0.153	0.077
ATATGTAGGTTAGCTGGGGCCATTCAGACTAGGC	0.601	1.15	0.0611	0.901	0.197	2.55	3.09	2.56	0.952	2.06
TCTTGTAGATCAGCAGGCTAAGAAAGCTGGCCAA	-0.304	-0.495	-0.573	-0.216	-0.933	0.0616	-0.735	0.857	2.22	1.47
CCTACTGGGCCATTCGGAGGTCATTGATCATATG	1.8	2.8	4.71	2.59	-0.128	3.01	1.38	2.45	0.304	1.27
CCTCGGAGGACAGAAGCTCAGAGCTGTCCGCTTT	-0.605	-0.517	-0.873	-1.16	-0.889	-1.83	-0.876	-1.61	-1.52	-1.69
CCGACTGGGGCAAGGTTACGATAACGCACAGCCA	0.216	0.654	-0.354	0.677	-1.27	2.06	2.79	3.25	0.969	2.5
GCAGACAGGTGAAACGCAGGTAACTCCGGGTGGC	-0.276	0.017	-0.496	-0.36	-1.37	0.805	0.312	0.0906	-0.41	-0.188
TCTGCTAGGCCAACGATGGTCAGCTAATCTGCTA	-1.19	-0.741	-1.19	-1.05	-1.1	-0.375	-0.327	0.663	1.12	0.978
AGAATGTGGTTACCAAAGATCAGGGAAACGCTTG	-0.517	0.7	-0.272	-0.139	-0.442	-0.0504	0.469	0.425	0.333	0.271
ATATGTAGGTTACATCCGGGCCATTCAGGCTATG	0.546	2.67	0.422	1.05	0.287	3.13	5.08	4.09	1.51	3.05
CCTGACGGGTCACTGACAGGTTATAGCATTTGGA	4.19	3.46	0.214	2.64	-0.319	4.19	2.56	2.71	0.481	1.8
GATACAGGGTCAAGGCCAGAGTGCGCGTATTGAT	6.68	4.01	0.0458	3.51	-0.343	5.4	5.81	5.34	2.09	4
CGACCAAGGTCAAGGTCAGTGAAAGAGACTCGAA	7.76	5.28	0.72	4.53	0.222	6.07	6.71	6.54	2.6	5.32

Source: the supplement of paper PMC6555819
